Test results published in PubChem BioAssay (NCI).
The panel holds about 79,000 compounds, 15% with a hit somewhere; the sample as a whole holds those more often. Cut-off read from the data, not from the text of the source: active = growth inhibition above about 70%; inactive = the rest.

What was measured:
[1] = NCI Yeast Anticancer Drug Screen. Data for the rad50 strain (AID 155);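 note: 0% = growth of vehicle-only cultures of the same strain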; conditions: S. cerevisiae rad50 strain growth inhibition; at 50.0 µM; active compounds read high
Method in brief: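 Cells are treated with compound, grown, and their growth is then scored against vehicle-only cultures of the same repair-deficient yeast strain.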

[2] = NCI Yeast Anticancer Drug Screen. Data for the mec2-1 strain (AID 157); conditions: S. cerevisiae mec2-1 strain, at 50.0 µM, active compounds read high
Method in brief: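 Growth inhibition is read against vehicle-treated controls after compound exposure of the mec2-1 yeast strain, which is defective in DNA damage repair or cell cycle control.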

[3] = NCI Yeast Anticancer Drug Screen. Data for the sgs1 mgt1 strain (AID 161);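 note: 0% = growth of cultures given vehicle only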; conditions: S. cerevisiae sgs1 mgt1 strain, at 50.0 µM, active compounds read high
Method in brief: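 This yeast growth screen uses a strain with defined DNA-repair lesions; compound-treated growth is compared with vehicle-treated growth.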

[4] = NCI Yeast Anticancer Drug Screen. Data for the cln2 rad14 strain (AID 165);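 note: 0% = growth equal to vehicle treated cultures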; conditions: S. cerevisiae cln2 rad14 strain, at 50.0 µM, active compounds read high
Method in brief: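 Growth inhibition, relative to vehicle-treated controls, is the read-out. The test organism is a yeast strain with defined genetic alterations, cln2 rad14.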

[5] = NCI Yeast Anticancer Drug Screen. Data for the bub3 strain (AID 167); conditions: S. cerevisiae bub3 mutant strain, at 50.0 µM, active compounds read high
Method in brief: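 Part of a panel of yeast mutants defective in DNA damage repair or cell cycle regulation. Each strain is grown with compound, and inhibition is calculated relative to solvent-treated cultures.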

[6] = NCI Yeast Anticancer Drug Screen. Data for the mlh1 rad18 strain (AID 175); conditions: S. cerevisiae mlh1 rad18 strain growth inhibition; at 50.0 µM; active compounds read high
Method in brief: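 Cells of a genetically altered yeast strain, deficient in DNA damage repair, were treated with compound. Their growth was then compared with that of vehicle-treated cultures to give inhibition.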

Measured: growth inhibition

COc1c2c(cc3c1C1(O)Cc4ccc5c(c4C[N+]1(C)CC3)OCO5)OCO2 (stereo unspecified)
inactive: [1] 10.8% | [2] 3.05% | [3] -5.3% | [4] -1.15% | [5] -4.25% | [6] -60.8%

CCOC(=O)CNC(N)=O
inactive: [1] 33.6% | [2] 15.3% | [3] -19.5% | [4] 19.4% | [5] 23.8% | [6] 5.2%

COc1ccc(C(Nc2ccccn2)c2cc(C(C)(C)C)cc(C(C)(C)C)c2O)cc1 (stereo unspecified)
inactive: [1] 43.6% | [2] -2.95% | [3] 9.45% | [4] 12.4% | [5] 41.9% | [6] 38.8%

Cc1cc(C)cc(OCCC(=O)O)c1
inactive: [1] -1.4% | [2] -16.6% | [3] -10.4% | [4] 21.7% | [5] 2.95% | [6] 7.1%

O=C1OC2C3c4ccccc4C(c4c3ccc3ccccc43)C2O1 (stereo unspecified)
inactive: [1] 10.1% | [2] 10.9% | [3] 19.8% | [4] 19.7% | [5] 24.1% | [6] 29.2%

CCCOC(=O)c1ccccc1Cl
inactive: [1] 31.1% | [2] 22.5% | [3] 23.1% | [4] 13.4% | [5] 11.6% | [6] 24.1%

CN1C(=O)c2ccccc2Cc2c(Cl)ncnc21
inactive: [1] -0.5% | [2] 26.4% | [3] 11.2% | [4] -1.45% | [5] 28.6% | [6] 2.1%

O=C(/C=C/c1ccccc1)NC(Cc1ccccc1)C(=O)O (stereo unspecified)
inactive: [1] -21% | [2] -11.4% | [3] -8.25% | [4] -5.55% | [5] -14.1% | [6] -12.2%

c1cc(Nc2ccncc2)ccn1
inactive: [1] 23.6% | [2] -13% | [3] -1.9% | [4] 6.2% | [5] 0.15% | [6] 19.9%

CCNC(=O)CCP(=O)(CCC(=O)NCC)CCC(=O)NCC
inactive: [1] 7.25% | [2] -3.05% | [3] 3.9% | [4] -4.35% | [5] -6.7% | [6] 6%

CC1C2=C(CCCC2=O)O/C1=N\O (stereo unspecified)
inactive: [1] 11.4% | [2] -6.85% | [3] -0.85% | [4] -24.9% | [5] 6.7% | [6] 12.2%

COc1ccc(-c2c(C#N)c(O)n(NS(=O)(=O)c3ccc(C)cc3)c(=O)c2C#N)cc1
inactive: [1] 12.1% | [2] 37% | [3] 33% | [4] 20.8% | [5] 28.5% | [6] 37.5%

CCN(CC)CCOC(=O)Nc1c(Cl)cccc1Cl
inactive: [1] -3.75% | [2] -16.7% | [3] 8.6% | [4] 9.4% | [5] 9.25% | [6] 6.05%

O=C(O)CNC(=O)C(=O)c1c[nH]c2ccc([N+](=O)[O-])cc12
inactive: [1] -6.5% | [2] -27.8% | [3] 1.05% | [4] -7.8% | [5] -2.1% | [6] 0.2%

Cc1ccnc(NS(=O)(=O)c2ccc(N=Cc3ccccc3O)cc2)n1
inactive: [1] -28.4% | [2] -20.1% | [3] -13.9% | [4] -40.4% | [5] -36.2% | [6] -0.5%

COc1cc(C(=O)C(O)c2cc(OC)c(OC)c(OC)c2)cc(OC)c1OC (stereo unspecified)
inactive: [1] 18% | [2] 11.2% | [3] 11.1% | [4] -13% | [5] 2.95% | [6] 28.3%

COc1cc2c(cc1OC)-c1cc3cc(OC)c(OC)cc3c(C)[n+]1CC2 (tested in a mixture with another compound)
inactive: [1] 6.25% | [2] 0% | [3] 11.9% | [4] 19.4% | [5] 11.4% | [6] -66.8%

Cc1ccc2cccc(OCC(=O)O)c2n1
inactive: [1] 5.7% | [2] 13.4% | [3] 6.1% | [4] 3.45% | [5] -8.45% | [6] 13.3%

C=CCS(=O)CC(NC(=O)c1ccccc1)C(=O)O (stereo unspecified)
inactive: [1] -32% | [2] -3.75% | [3] 20.6% | [4] -15.4% | [5] 4.1% | [6] -13.4%

CCCCCCCCC(CO)CCCCCC (stereo unspecified)
inactive: [1] 15.9% | [2] -1.05% | [3] 31.4% | [4] 1.65% | [5] -6.4% | [6] 9.15%

CN1CCC2(C1)C1CC3CC(C1)CC2C3 (stereo unspecified)
inactive: [1] 1.2% | [2] -13.9% | [3] -8.5% | [4] -7.3% | [5] 3.4% | [6] -9.35%

CCOC(=O)C(O)(NC(=O)Nc1ccc(F)cc1)C(F)(F)F (stereo unspecified)
inactive: [1] -22.4% | [2] -22.3% | [3] -72.9% | [4] -35.9% | [5] -37.3% | [6] -60.9%

O=C(O)c1cc(N=Nc2ccc([N+](=O)[O-])cc2S(=O)(=O)O)ccc1O
inactive: [1] -6% | [2] -2.35% | [3] 24.3% | [4] 16.1% | [5] -19.8% | [6] -9.75%

Nc1nc(=O)n(C2CC(O)C(CO)O2)cc1I (stereo unspecified)
inactive: [1] -43.3% | [2] 1% | [3] 7.55% | [4] -17.2% | [5] -0.8% | [6] 11.2%

Cc1nc(-c2ccccc2)[nH]c(=O)c1Cc1cc2c(cc1O)OCC2
inactive: [1] 21.8% | [2] 6.6% | [3] 6.9% | [4] -12.2% | [5] -7.85% | [6] 8.4%

Cc1cc([N+](=O)[O-])ccc1N=Nc1ccc([N+](=O)[O-])cc1C
inactive: [1] -0.6% | [2] -1.9% | [3] 1.2% | [4] -49.1% | [5] 5.4% | [6] -8.65%

CC1(C)CC(=O)C2=C(C1)NC(=S)C(C#N)C2c1ccccc1 (stereo unspecified)
inactive: [1] 10.2% | [2] -4% | [3] 14.7% | [4] 9.55% | [5] 21.1% | [6] 30.2%

COc1cccc(NCNC2Nc3ccccc3N2)c1
inactive: [1] 25.1% | [2] 10.1% | [3] -0.75% | [4] -23.4% | [5] 18.4% | [6] 19.8%

NC(=O)NCCCC1NC(=S)N(c2ccccc2)C1=O (stereo unspecified)
inactive: [1] -3.35% | [2] -4.35% | [3] -3.2% | [4] -2.95% | [5] 23.9% | [6] 34%

COc1cc(/C=N/N2CC(=O)N(c3cccc(Cl)c3)CC2=O)cc(OC)c1
inactive: [1] -1.65% | [2] 5.7% | [3] -1.6% | [4] -12.8% | [5] -4.65% | [6] 26.7%

CCOC(=O)NC1CCc2ccccc2C1 (stereo unspecified)
inactive: [1] 5.95% | [2] 0.3% | [3] 4% | [4] -13.9% | [5] -3% | [6] 2.6%

COc1ccc(C2(O)c3ccccc3C(=O)c3ccc(OC)cc32)cc1 (stereo unspecified)
inactive: [1] -3.15% | [2] -10.6% | [3] 4.15% | [4] 14.8% | [5] -11.1% | [6] -10.5%

Cc1cc(CC#N)c(CC#N)cc1C
inactive: [1] 4.05% | [2] -10.1% | [3] -7% | [4] 9.2% | [5] -3.95% | [6] 3.95%

CCc1c(CO)cnc(C)c1OP(=O)(O)O
inactive: [1] -33.5% | [2] -39.5% | [3] -18.1% | [4] 3.65% | [5] -39.6% | [6] -22.6%

Cc1ccc(S(=O)(=O)N/N=C/c2cc([N+](=O)[O-])cc(I)c2O)cc1
inactive: [1] 2.35% | [2] -3.6% | [3] -4.5% | [4] -50.4% | [5] -10.6% | [6] 4.2%

CS(=O)(=O)OCC(Cc1ccccc1)N1C(=O)c2ccccc2C1=O (stereo unspecified)
inactive: [1] 1.3% | [2] 4.05% | [3] 17.9% | [4] 12.2% | [5] 26.9% | [6] 34.1%

CC(C)(C)OC(=O)NC(Cc1ccccc1)NC(=O)NC(=O)OCc1ccccc1 (stereo unspecified)
inactive: [1] -25.3% | [2] -9.85% | [3] -6.45% | [4] -0.65% | [5] -13.8% | [6] -27.1%

O=C1NC(=O)[C@H]2C[C@H]3C(=O)NC(=O)[C@H]3[C@@H]12
inactive: [1] -0.7% | [2] 2.75% | [3] -6.9% | [4] -11.3% | [5] 3.8% | [6] 7.15%

CC(C)C(=O)NCCc1ccccc1
inactive: [1] 0% | [2] 0.45% | [3] -3.15% | [4] -26.6% | [5] -0.45% | [6] 2.95%

COC12C=CC(CC1)C(C)(C)C2=O (stereo unspecified)
inactive: [1] 8.85% | [2] -4.7% | [3] -3.9% | [4] 3.2% | [5] -3.05% | [6] -0.55%

NC(=O)C1N=NSC1NC(=O)c1ccc([N+](=O)[O-])cc1 (stereo unspecified)
inactive: [1] 1.8% | [2] -5.6% | [3] -8.9% | [4] 6.65% | [5] -9.15% | [6] 5.45%
